# Source: PubChem BioAssay (NCI)
# About 79,000 compounds went through this panel and 15% of them were active in at least one assay; those are over-represented in the sample as a whole. Values without a mark were called inactive. The source made the active and inactive calls. Cut-off read from the data, not from the text of the source: active = growth inhibition above about 70%; inactive = the rest. Where a SMILES comes first, the peptide text is derived from it. [ ]: non-standard residue; d: D form. The star is where a group is joined. ξ: configuration not given here. ξPhe(4-NO2) = NC(Cc1ccc([N+](=O)[O-])cc1)C(=O)O; Boc = CC(C)(C)OC(=O)*; OBn = c1ccc(CO*)cc1
# How the values were obtained:
# [1] = NCI Yeast Anticancer Drug Screen. Data for the rad50 strain (AID 155);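 note: 0% = growth of vehicle-only cultures of the same strain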; conditions: S. cerevisiae rad50 strain growth inhibition; at 50.0 µM; hits give high values
# In short: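 A DNA repair-deficient yeast mutant serves as the test organism; compound-induced growth inhibition is calculated against vehicle-treated cells.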
# [2] = NCI Yeast Anticancer Drug Screen. Data for the mec2-1 strain (AID 157); conditions: S. cerevisiae mec2-1 strain, at 50.0 µM, hits give high values
# In short: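 Compounds were applied to mec2-1 yeast cells. Their growth was then compared with that of vehicle-treated cultures to give growth inhibition.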
# [3] = NCI Yeast Anticancer Drug Screen. Data for the sgs1 mgt1 strain (AID 161);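 note: 0% = growth of cultures given vehicle only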; conditions: S. cerevisiae sgs1 mgt1 strain, at 50.0 µM, hits give high values
# In short: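 Growth of a repair-deficient yeast mutant was monitored after compound treatment and expressed as inhibition relative to vehicle-treated cultures.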
# [4] = NCI Yeast Anticancer Drug Screen. Data for the cln2 rad14 strain (AID 165);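 note: 0% = growth equal to vehicle treated cultures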; conditions: S. cerevisiae cln2 rad14 strain, at 50.0 µM, hits give high values
# In short: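 Strain: cln2 rad14 yeast, altered in cell cycle control and DNA damage repair. Read-out: growth inhibition vs vehicle.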
# [5] = NCI Yeast Anticancer Drug Screen. Data for the bub3 strain (AID 167); conditions: S. cerevisiae bub3 mutant strain, at 50.0 µM, hits give high values
# In short: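 Inhibition values come from growth of compound-treated mutant yeast normalised to vehicle-treated controls.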
# [6] = NCI Yeast Anticancer Drug Screen. Data for the mlh1 rad18 strain (AID 175); conditions: S. cerevisiae mlh1 rad18 strain growth inhibition; at 50.0 µM; hits give high values
# In short: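 A repair-deficient yeast strain is exposed to test compound, and growth is scored relative to vehicle-treated controls.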
Structure (SMILES),growth inhibition [1],growth inhibition [2],growth inhibition [3],growth inhibition [4],growth inhibition [5],growth inhibition [6]
O=C(O)CNC(=O)NC(Cc1ccccc1)C(=O)O (stereo unspecified),9.1%,12.4%,-0.45%,71.5% (active),18.6%,8%
COC(=O)NC1=Nc2ccc(Cl)cc2NS1,2.4%,-10.2%,-25.1%,2.05%,22.1%,-4.65%
O=C1CCCCCCCCCCC1Sc1ccccc1 (stereo unspecified),-23.2%,-36.6%,-6.8%,3.1%,7.3%,-28.9%
C[C@H](CCC(=O)O)[C@H]1CC[C@H]2[C@@H]3CC[C@@H]4C[C@H](O)CC[C@]4(C)[C@H]3CC[C@]12C,40%,31.4%,10%,0.75%,25.8%,23.6%
COC(=O)c1ccccc1NC(=O)Nc1ccc(F)c([N+](=O)[O-])c1,3.75%,22.9%,3.15%,0.85%,11.6%,-10.9%
CCCCCCCCCCCC(=O)N(CCOC(=O)c1ccccc1)CCc1ccccc1,32.6%,9.45%,16.6%,19.2%,-3.2%,24.5%
O=C1C=CC(=Nc2ccc(OC(=O)c3ccccc3)cc2)C=C1,9.9%,-4.95%,1.45%,-35%,-3.8%,9.35%
CC(C)(C)OC(=O)NC(Cc1ccc([N+](=O)[O-])cc1)C(=O)NCC(=O)OCc1ccccc1 (stereo unspecified) (Boc-[ξPhe(4-NO2)]-Gly-OBn),-17.4%,8.45%,7.05%,32.5%,-5.5%,-9%
OC1OC(CCl)C(Cl)C(O)C1O (stereo unspecified),0.55%,-2.95%,9.9%,-11%,-18.9%,-16.6%
CC(C)(C)c1cc(-c2cc(C(C)(C)C)n(-c3ccccc3)n2)nn1-c1ccccc1,-22.6%,-26.9%,-17.3%,16%,-31.4%,-27.2%
O=C(OCCNC1CCCCC1)c1ccc([N+](=O)[O-])cc1,8.85%,2.5%,1.45%,-43.5%,-4.5%,11.3%
CCOC(=O)C(=[N+]=[N-])C(=O)CN1C(=O)c2ccccc2C1=O,-21.6%,-7%,-31.5%,-7.7%,5.9%,-15.9%
Cn1cc([N+](=O)[O-])cc1C(=O)Nc1cc(C(=O)Nc2ccc(S(=O)(=O)O)c3cc(S(=O)(=O)O)ccc23)n(C)c1,2.4%,21.4%,14.3%,17.4%,20.4%,11.7%
CCCCCCSc1ccc([N+](=O)[O-])cc1[N+](=O)[O-],4.95%,-6%,-10.6%,-6.8%,24.9%,-21.1%
N#CC(C(=O)CCc1nc2ccccc2[nH]1)c1nc2ccccc2s1 (stereo unspecified),6.75%,-3.5%,-9.55%,-17.8%,4.35%,-0.6%
c1ccc(C2CN3CCSC3=N2)cc1 (stereo unspecified),-30.4%,-34.8%,-19.1%,5.5%,-12.2%,-16.9%
CCC1(C)CC(C)(C)c2ccc(C)cc21 (stereo unspecified),-0.8%,-2.75%,-6.4%,-9.2%,-2.9%,-2.25%
N#CCSCC(N)C(=O)O (stereo unspecified),-11.1%,-15.2%,-1.1%,-6.75%,-19.6%,-4.8%
COc1cc2c(cc1OC)C(=O)N(c1ccc(OCCN3CCCC3)cc1)C2=O,-20.7%,-17.9%,4.7%,19.4%,15.8%,-10.4%
CC(O)CC1CC(=O)CCC1=O (stereo unspecified),0.35%,-18.1%,-10.7%,-29.2%,-5.85%,8.3%
Cc1cc(C)nc(Sc2c([N+](=O)[O-])ncn2C)n1,4.1%,-17.3%,-20.9%,4.65%,12.6%,-10.3%

Structure (SMILES),growth inhibition [1],growth inhibition [2],growth inhibition [3],growth inhibition [4],growth inhibition [5],growth inhibition [6]
CCOC(=O)Cc1nc2ccccc2[nH]c1=O,25%,-11.7%,1.25%,0.35%,-6.35%,-17.2%
C/C=C(/C)C(=O)O[C@H]1C[C@@H]2[C@@H](O)c3occ(C)c3C[C@]2(C)[C@@H](C)C1,91% (active),92.4% (active),91.6% (active),90% (active),90.8% (active),90.2% (active)
COc1ccc(-c2oc3cc(OC)ccc3c(=O)c2O)cc1,22.5%,25.4%,8.1%,-3.5%,-5.1%,8.25%
COC(=O)c1ccccc1CC1Cc2cc3c(cc2C1)CCC3,20.5%,7.1%,-0.7%,12.9%,4.3%,5.45%
CC(=O)Oc1cccc(O)c1,-1.55%,-3.65%,-15.2%,-22.5%,-4.15%,3%
COc1ccc2ccccc2c1C(=O)/C=C/c1ccccc1,35%,33.6%,38.9%,47.8%,58.8%,39.4%
COc1ccc(C2SCC(=O)N2NC(=O)c2ccc(NC(C)=O)cc2)cc1 (stereo unspecified),-50%,-49.5%,-62.5%,-8.9%,-21.7%,-61.5%
CC(=O)N1c2ccccc2C(C)(C)C1O (stereo unspecified),6.85%,17.1%,-3.55%,-13.7%,-12.4%,3.7%
CS(=O)(=O)C(C#N)S(C)(=O)=O,-1.85%,-1.05%,-6.05%,-19.2%,40.9%,-10.1%
O=C1C=C(Nc2ccccc2)c2ccc(S(=O)(=O)O)cc2C1=O,0.4%,-6.9%,10.1%,-0.8%,-29.1%,-6.55%
Cn1cnc2c(=S)nc[nH]c21,7.75%,-10%,-25.1%,-9.9%,-8.75%,-20.9%
O=C1c2ccc(O)cc2OC(c2ccc(O)c(O)c2)C1O (stereo unspecified),7.6%,-7.25%,17.8%,1.85%,6%,6.4%
CC(=O)OCC1OC(Cl)C(NS(=O)(=O)Cc2ccccc2)C(OC(C)=O)C1OC(C)=O (stereo unspecified),7.6%,15.7%,15.7%,24.6%,5.35%,22.4%
CCOC(=O)C12CCC(=O)C=C1[C@@H](C)C(=O)CC2 (stereo partly specified),-20.1%,-48.6%,-41.1%,-10.2%,-34.7%,-23.4%
CC(C)=NNC(=O)COCC(=O)NN=C(C)C,0.25%,-4.45%,-1.35%,-84.5%,-22.9%,1.35%
O=C(Nc1cccc(Cl)c1Cl)Oc1ccc(Cl)cc1C(=O)c1ccccc1,-7.8%,-1%,-17.1%,4.5%,-12.9%,-27.4%
CCc1cc2c(ccc3ccccc32)c2c1CCC2,-11.6%,-11.7%,-1.8%,-17.1%,5.3%,1.6%
CC(C)CN(CC(=O)NC(=O)c1ccccc1)CC(C)C,-2.1%,-10.1%,-12.2%,-37.9%,-4%,-3.8%
C/C(CC/C(C)=N/O)=N\O,6.4%,4.25%,-0.55%,-9.45%,11.6%,9.7%
CC(=O)COc1ccccc1[N+](=O)[O-],9.65%,0%,8.15%,8.95%,1.3%,15.8%
